From PubChem BioAssay (EPA / NIEHS)
Records with an inconclusive call do not appear. Where a structure was tested more than once in an assay, its records may differ in their call. The source made the active and inactive calls. The calls were made as follows, unless noted: active = hit-call score of the fitted dose curve at least 0.9, where 1 is the maximum; inactive = score below 0.9.

Experiments:
[1] = target: human RAR-related Orphan Receptor gamma (RORg), RORC (gene 6097) (UniProt P51449); test: ATG_RORg_TRANS: Attagene TRANS-FACTORIAL HepG2 Assay for human RAR-related Orphan Receptor gamma (RORg) (AID 2283011; active = hit-call score of the fitted dose curve at least 0.9, where 1 is the maximum)
Summary of the method: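 Readout: reporter transcript induction (RT-PCR, fluorescent primer extension, capillary electrophoresis) after 24 h compound exposure of transiently transfected HepG2 cells carrying a RORg-Gal4 chimera and GAL4-UAS reporters; DMSO served as baseline, with increasing signal fitted.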

[2] = target: Retinoic acid receptor RXR-alpha (Homo sapiens) (UniProt P19793); test: ATG_RXRa_TRANS: Attagene TRANS-FACTORIAL HepG2 Assay for human Retinoid X Receptor alpha (RXRa) (AID 2283012; active = hit-call score of the fitted dose curve at least 0.9, where 1 is the maximum)
Summary of the method: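 HepG2 cells transiently transfected with GAL4-UAS reporter units and chimeric RXRa-Gal4 protein, treated 24 h. Reporter mRNA measured by RT-PCR, fluorescent labelling, HpaI digestion and capillary electrophoresis. Induction fitted against DMSO.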

[3] = target: human Thyroid Receptor alpha (THRa1), THRA (gene 7067) (UniProt P10827); test: ATG_THRa1_TRANS: Attagene TRANS-FACTORIAL HepG2 Assay for human Thyroid Receptor alpha (THRa1) (AID 2283014; active = hit-call score of the fitted dose curve at least 0.9, where 1 is the maximum)
Summary of the method: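 HepG2 cells transiently transfected with multiplexed GAL4-UAS reporter units for exogenous chimeric THRa1-Gal4; reporter mRNA measured 24 h after dosing by RT-PCR, 6-FAM labelling, HpaI digestion and capillary electrophoresis. Gain-of-signal fitted versus DMSO baseline.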

[4] = read-out: Interleukin-1 alpha (IL1a), IL1A (gene 3552); test: BSK_BE3C_IL1a: BioMAP Diversity Plus: BE3C Assay for Interleukin-1 alpha (IL1a) Biomarker Activity (AID 2283016); conditions: primary human bronchial epithelial cells; actives raise or lower the signal
Summary of the method: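 Human primary bronchial epithelial cells, 24 h chemical exposure; IL-1a quantified by ELISA, fitted bidirectionally against DMSO. Cytotoxicity assessed in parallel by SRB total-protein staining at the time of measurement.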

[5] = read-out: Monocyte Chemoattractant Protein-1 (MCP1), CCL2 (gene 6347); test: BSK_4H_MCP1: BioMAP Diversity Plus: 4H Assay for Monocyte Chemoattractant Protein-1 (MCP1) Biomarker Activity (AID 2283018); conditions: primary human endothelial cells (HUVEC); actives raise or lower the signal
Summary of the method: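 Human umbilical vein endothelial cells (4H system) exposed to chemicals for 24 h in 96-well format. MCP-1 measured by ELISA; bidirectional fitting against DMSO, with SRB total-protein staining in parallel cultures for cytotoxicity.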

[6] = read-out: Human Leukocyte Antigen - DR isotype (HLADR), HLA-DRA (gene 3122); test: BSK_3C_HLADR: BioMAP Diversity Plus: 3C Assay for Human Leukocyte Antigen - DR isotype (HLADR) Biomarker Activity (AID 2283019); conditions: primary human endothelial cells (HUVEC); actives raise or lower the signal;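 also: ELISA of cell-surface HLA-DR on HUVEC 24 h after dosing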
Summary of the method: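 Primary human umbilical vein endothelial cells (3C system) were dosed with compound and cell-surface HLA-DR was quantified by ELISA at 24 h. Activity was fitted bidirectionally against DMSO as negative control and baseline.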

[7] = read-out: Interleukin-8 (IL8), CXCL8 (gene 3576); test: BSK_3C_IL8: BioMAP Diversity Plus: 3C Assay for Interleukin-8 (IL8) Biomarker Activity (AID 2283020); conditions: primary human endothelial cells (HUVEC); actives raise or lower the signal
Summary of the method: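 Primary human umbilical vein endothelial cells were dosed for 24 h. IL-8 was quantified by ELISA and fitted bidirectionally against DMSO. Cytotoxicity was assessed in parallel cultures by SRB staining at 560 nm.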

[8] = read-out: Monokine induced gamma interferon (MIG), CXCL9 (gene 4283); test: BSK_3C_MIG: BioMAP Diversity Plus: 3C Assay for Monokine induced gamma interferon (MIG) Biomarker Activity (AID 2283021); conditions: primary human endothelial cells (HUVEC); actives raise or lower the signal
Summary of the method: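 HUVEC primary endothelial cultures dosed with chemical; MIG quantified by ELISA at 24 h. Data fitted bidirectionally against DMSO control, with parallel SRB total-protein staining for cytotoxicity.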

[9] = BSK_3C_SRB: Viability Assessment in the BioMAP Diversity Plus: 3C Assay (AID 2283023); conditions: primary human endothelial cells (HUVEC);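 also: fitted both ways against DMSO so a hit may be signal rise or drop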
Summary of the method: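 Primary human umbilical vein endothelial cells in the 3C system were read 24 h after compound dosing. Total protein was stained with 0.1% sulforhodamine B after 10% TCA fixation and read at 560 nm, with bidirectional fitting against DMSO as baseline.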

[10] = read-out: Matrix Metallopeptidase 1 (MMP1), MMP1 (gene 4312); test: BSK_BE3C_MMP1: BioMAP Diversity Plus: BE3C Assay for Matrix Metallopeptidase 1 (MMP1) Biomarker Activity (AID 2283024); conditions: primary human bronchial epithelial cells; actives raise or lower the signal
Summary of the method: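 Human primary bronchial epithelial cells (BE3C system) dosed for 24 h; MMP-1 quantified by ELISA. Bidirectional fit against DMSO; cytotoxicity tracked in parallel cultures by SRB total-protein staining.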

[11] = read-out: Pselectin, SELP (gene 6403); test: BSK_4H_Pselectin: BioMAP Diversity Plus: 4H Assay for Pselectin Biomarker Activity (AID 2283026); conditions: primary human endothelial cells (HUVEC); actives raise or lower the signal
Summary of the method: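 Primary human umbilical vein endothelial cells were treated 24 h, and cell-surface P-selectin was then quantified by ELISA. Bidirectional fit versus DMSO; cytotoxicity checked in parallel cultures by SRB total-protein staining.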

[12] = BSK_4H_SRB: Viability Assessment in the BioMAP Diversity Plus: 4H Assay (AID 2283027); conditions: primary human endothelial cells (HUVEC);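 also: cells exposed to compound for 24 h before staining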
Summary of the method: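 Absorbance at 560 nm of SRB-stained total protein served as the viability read-out in confluent primary human umbilical vein endothelium 24 h after chemical treatment. Curves were fitted bidirectionally against DMSO as negative control.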

[13] = BSK_BE3C_SRB: Viability Assessment in the BioMAP Diversity Plus: BE3C Assay (AID 2283028); conditions: primary human bronchial epithelial cells
Summary of the method: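 Human primary bronchial epithelial cells were exposed to test chemicals for 24 h. Total protein in parallel cultures was then measured by staining with 0.1% sulforhodamine B after 10% TCA fixation, with absorbance read at 560 nm. Activity was fitted bidirectionally against DMSO.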

[14] = read-out: Thrombomodulin, THBD (gene 7056); test: BSK_3C_Thrombomodulin: BioMAP Diversity Plus: 3C Assay for Thrombomodulin Biomarker Activity (AID 2283029); conditions: primary human endothelial cells (HUVEC); actives raise or lower the signal
Summary of the method: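 Human umbilical vein endothelial cells were exposed to chemicals for 24 h; cell-surface thrombomodulin quantified by ELISA, with bidirectional fitting against DMSO baseline.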

[15] = target: human Vitamin D Receptor (VDR), VDR (gene 7421) (UniProt P11473); test: ATG_VDR_TRANS: Attagene TRANS-FACTORIAL HepG2 Assay for human Vitamin D Receptor (VDR) (AID 2283022; active = hit-call score of the fitted dose curve at least 0.9, where 1 is the maximum)
Summary of the method: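 HepG2 cells were transiently transfected with multiple GAL4-UAS reporter units, so signal reflects exogenous chimeric receptor-Gal4 activity. After 24 h compound exposure, reporter mRNA was measured by RT-PCR, fluorescent labelling and capillary electrophoresis, fitted for gain of signal versus DMSO.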

[16] = target: human Retinoid X Receptor beta (RXRb), RXRB (gene 6257) (UniProt P28702); test: ATG_RXRb_TRANS: Attagene TRANS-FACTORIAL HepG2 Assay for human Retinoid X Receptor beta (RXRb) (AID 2283013; active = hit-call score of the fitted dose curve at least 0.9, where 1 is the maximum)
Summary of the method: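 HepG2 cells were transiently transfected with multiplexed GAL4-UAS reporters and a chimeric RXRb-Gal4 construct, then exposed for 24 h. Reporter mRNA was quantified by RT-PCR, FAM labeling, HpaI digestion and capillary electrophoresis; gain of signal was scored against DMSO.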

[17] = read-out: Monocyte Chemoattractant Protein-1 (MCP1), CCL2 (gene 6347); test: BSK_3C_MCP1: BioMAP Diversity Plus: 3C Assay for Monocyte Chemoattractant Protein-1 (MCP1) Biomarker Activity (AID 2283017); conditions: primary human endothelial cells (HUVEC); actives raise or lower the signal
Summary of the method: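 Primary human umbilical vein endothelial cells (3C system) were exposed to test chemical for 24 h, after which MCP-1 was quantified by ELISA. Activity was fitted bidirectionally against DMSO as negative control and baseline.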

[18] = read-out: E-selectin (Homo sapiens) (UniProt P16581); test: BSK_3C_Eselectin: BioMAP Diversity Plus: 3C Assay for Eselectin Biomarker Activity (AID 2283015); conditions: primary human endothelial cells (HUVEC); actives raise or lower the signal
Summary of the method: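 Primary human umbilical vein endothelial cells (3C system) were dosed with chemical and cell-surface E-selectin measured by ELISA 24 h later. Bidirectional curve fitting used DMSO as negative control and baseline.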

[19] = BSK_3C_Vis: BioMAP Diversity Plus: 3C Assay for Morphology Visualization (AID 2283025); conditions: primary human endothelial cells (HUVEC);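 also: fitted both ways so gain or loss versus DMSO counts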
Summary of the method: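 Human umbilical vein endothelial cell morphology was inspected by light microscopy 24 h after chemical dosing; scored bidirectionally relative to DMSO.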

Measured: AC50

Chain of Retinoic acid receptor RXR-alpha (Homo sapiens) (P19793 whole entry, looked up, the tested form may be a part): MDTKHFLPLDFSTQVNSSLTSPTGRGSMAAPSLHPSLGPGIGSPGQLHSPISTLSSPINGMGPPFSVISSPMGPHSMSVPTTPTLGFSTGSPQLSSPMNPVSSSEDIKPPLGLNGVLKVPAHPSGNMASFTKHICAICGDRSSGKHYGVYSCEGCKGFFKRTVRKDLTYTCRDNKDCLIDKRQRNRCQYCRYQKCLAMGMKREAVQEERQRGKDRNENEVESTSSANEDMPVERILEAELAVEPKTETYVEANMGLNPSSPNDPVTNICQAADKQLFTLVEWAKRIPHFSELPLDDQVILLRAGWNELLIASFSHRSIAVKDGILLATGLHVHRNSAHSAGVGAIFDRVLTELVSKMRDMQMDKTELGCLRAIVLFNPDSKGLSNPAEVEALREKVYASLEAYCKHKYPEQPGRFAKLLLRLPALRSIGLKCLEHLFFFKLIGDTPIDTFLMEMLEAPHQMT
Chain of human Vitamin D Receptor (VDR), VDR (gene 7421) (P11473 whole entry, looked up, the tested form may be a part): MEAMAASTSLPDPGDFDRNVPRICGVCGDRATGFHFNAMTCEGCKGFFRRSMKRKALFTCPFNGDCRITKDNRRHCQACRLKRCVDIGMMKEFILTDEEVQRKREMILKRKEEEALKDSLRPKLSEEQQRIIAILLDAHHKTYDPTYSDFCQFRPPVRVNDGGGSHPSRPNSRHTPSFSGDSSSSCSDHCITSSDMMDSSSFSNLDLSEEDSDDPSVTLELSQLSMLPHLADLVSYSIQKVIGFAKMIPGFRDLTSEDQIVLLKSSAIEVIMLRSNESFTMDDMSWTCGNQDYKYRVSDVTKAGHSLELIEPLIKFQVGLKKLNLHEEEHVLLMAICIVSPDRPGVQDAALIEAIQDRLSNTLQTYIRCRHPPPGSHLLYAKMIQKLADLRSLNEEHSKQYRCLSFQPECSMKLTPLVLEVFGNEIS
Chain of E-selectin (Homo sapiens) (P16581 whole entry, looked up): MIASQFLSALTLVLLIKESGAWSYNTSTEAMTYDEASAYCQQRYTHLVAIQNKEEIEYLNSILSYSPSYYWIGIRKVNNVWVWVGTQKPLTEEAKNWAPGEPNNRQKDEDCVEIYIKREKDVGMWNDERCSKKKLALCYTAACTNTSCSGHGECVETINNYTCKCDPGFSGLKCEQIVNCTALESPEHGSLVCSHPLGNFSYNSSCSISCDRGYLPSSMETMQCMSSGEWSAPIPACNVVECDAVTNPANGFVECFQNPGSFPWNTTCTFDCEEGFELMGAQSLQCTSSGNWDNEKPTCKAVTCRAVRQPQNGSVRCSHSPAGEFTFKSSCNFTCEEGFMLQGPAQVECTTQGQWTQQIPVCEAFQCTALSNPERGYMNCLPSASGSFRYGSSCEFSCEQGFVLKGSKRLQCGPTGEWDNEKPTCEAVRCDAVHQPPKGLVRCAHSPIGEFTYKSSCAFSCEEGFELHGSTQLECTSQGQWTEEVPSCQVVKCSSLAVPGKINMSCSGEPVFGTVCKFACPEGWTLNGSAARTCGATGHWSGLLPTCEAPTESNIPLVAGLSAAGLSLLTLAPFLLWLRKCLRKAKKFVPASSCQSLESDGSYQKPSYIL
Chain of human Retinoid X Receptor beta (RXRb), RXRB (gene 6257) (P28702 whole entry, looked up, the tested form may be a part): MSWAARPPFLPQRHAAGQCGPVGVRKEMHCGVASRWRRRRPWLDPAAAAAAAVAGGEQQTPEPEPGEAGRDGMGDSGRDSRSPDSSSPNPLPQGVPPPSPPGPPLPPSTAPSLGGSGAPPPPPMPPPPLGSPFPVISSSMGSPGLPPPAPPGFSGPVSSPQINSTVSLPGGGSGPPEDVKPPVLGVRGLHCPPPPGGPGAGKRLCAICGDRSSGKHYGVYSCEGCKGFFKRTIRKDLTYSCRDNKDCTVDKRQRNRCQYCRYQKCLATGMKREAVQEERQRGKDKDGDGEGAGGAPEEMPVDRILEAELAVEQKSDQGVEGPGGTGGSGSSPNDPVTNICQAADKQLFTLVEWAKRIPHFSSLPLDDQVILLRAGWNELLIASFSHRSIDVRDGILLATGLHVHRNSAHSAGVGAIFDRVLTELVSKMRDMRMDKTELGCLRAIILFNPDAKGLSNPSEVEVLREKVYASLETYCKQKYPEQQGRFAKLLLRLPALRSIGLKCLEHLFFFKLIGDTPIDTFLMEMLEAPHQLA
Chain of human Thyroid Receptor alpha (THRa1), THRA (gene 7067) (P10827 whole entry, looked up, the tested form may be a part): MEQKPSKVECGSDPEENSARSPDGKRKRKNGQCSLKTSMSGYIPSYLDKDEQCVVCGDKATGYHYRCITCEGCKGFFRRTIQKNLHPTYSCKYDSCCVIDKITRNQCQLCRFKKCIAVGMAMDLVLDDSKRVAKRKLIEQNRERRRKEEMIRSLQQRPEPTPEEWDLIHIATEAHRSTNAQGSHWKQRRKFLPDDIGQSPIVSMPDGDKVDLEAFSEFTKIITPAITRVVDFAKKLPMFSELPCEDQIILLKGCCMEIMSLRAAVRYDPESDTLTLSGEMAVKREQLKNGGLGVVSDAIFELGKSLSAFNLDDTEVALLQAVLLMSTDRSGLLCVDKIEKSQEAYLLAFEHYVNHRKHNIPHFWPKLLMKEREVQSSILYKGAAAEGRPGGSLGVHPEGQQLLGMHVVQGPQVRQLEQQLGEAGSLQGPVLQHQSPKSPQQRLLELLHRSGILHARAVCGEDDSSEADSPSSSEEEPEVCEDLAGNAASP
Chain of human RAR-related Orphan Receptor gamma (RORg), RORC (gene 6097) (P51449 whole entry, looked up, the tested form may be a part): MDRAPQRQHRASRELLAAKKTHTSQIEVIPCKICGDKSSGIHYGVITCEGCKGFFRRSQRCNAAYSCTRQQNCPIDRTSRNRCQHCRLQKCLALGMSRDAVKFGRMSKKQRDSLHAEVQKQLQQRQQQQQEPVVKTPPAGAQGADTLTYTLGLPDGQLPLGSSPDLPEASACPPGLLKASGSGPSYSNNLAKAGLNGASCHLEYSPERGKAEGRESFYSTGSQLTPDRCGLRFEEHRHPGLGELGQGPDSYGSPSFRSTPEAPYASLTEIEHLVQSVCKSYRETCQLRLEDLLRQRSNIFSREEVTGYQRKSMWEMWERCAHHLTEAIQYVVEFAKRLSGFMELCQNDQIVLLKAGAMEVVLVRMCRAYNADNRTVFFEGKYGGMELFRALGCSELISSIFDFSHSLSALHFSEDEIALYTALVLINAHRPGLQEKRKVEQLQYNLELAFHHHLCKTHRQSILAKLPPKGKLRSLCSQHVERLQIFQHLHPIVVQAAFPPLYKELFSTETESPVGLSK

FC(F)(F)C(F)(F)C(F)(F)C(F)(F)C(F)(F)C(F)(F)CC1CO1 (stereo unspecified)
not listed: [15] | [16] | [17] | [18] | [19]
inactive: all other assays above

CC/C=C\CCOC(C)=O
inactive: [1] | [15]

FC(F)(F)C(F)(F)C(F)(F)C(F)(F)C(F)(F)C(F)(F)C(F)(F)C(F)(F)F
not listed: [1] | [14] | [18] | [19]
inactive: all other assays above

COC(=O)CCC(F)(F)C(F)(F)C(F)(F)C(F)(F)F
not listed: [1] | [2] | [13] | [17] | [19]
inactive: all other assays above

C=C(C)C(=O)OCC(F)(F)C(F)(F)C(F)(F)C(F)(F)C(F)(F)C(F)(F)C(F)(F)F
inactive: [16] | [18] | [4] | [17] | [5] | [6] | [7] | [8] | [15] | [9] | [10] | [11] | [12] | [13]
active: [10] 3.2 µM

FC(F)(F)C(F)(F)C(F)(F)C(F)(F)CCI
inactive: [2] | [4] | [5] | [6] | [7] | [8] | [15] | [9] | [10] | [11] | [12] | [13]
active: [16] 123 µM | [10] 30 µM

C=CC(=O)OCC(F)(F)C(F)(F)C(F)(F)C(F)(F)C(F)(F)C(F)(F)C(F)(F)F
not listed: [1] | [2] | [3] | [14] | [18] | [19]
inactive: all other assays above

CN(C)Cc1ccccc1O
inactive: [16] | [3]

O=S(=O)(OCCOC(F)(F)F)C(F)(F)F
not listed: [1] | [3] | [13] | [14] | [17] | [19]
inactive: all other assays above

OCCCC(F)(F)C(F)(F)C(F)(F)F
not listed: [1] | [3] | [13] | [14] | [17] | [19]
inactive: all other assays above

CC(CCl)OP(=O)(OC(C)CCl)OC(C)CCl (stereo unspecified)
not listed: [1] | [3] | [13] | [17] | [18]
inactive: all other assays above

FC(F)(F)C(F)(F)C(F)(F)C(F)(F)C(F)(F)C(F)(F)C(F)(F)C(F)(F)CCS
not listed: [1] | [13] | [16] | [18] | [19]
inactive: all other assays above

CCCCCC=O
inactive: [2] | [16] | [3] | [15]

c1ccc(B(c2ccccc2)c2ccccc2)cc1
active: [16] 100 µM
inactive: [2] | [3] | [15]

CS(C)(=O)=O
not listed: [1] | [3] | [13] | [15] | [16] | [17] | [18]
inactive: all other assays above

Nc1ccc(S(=O)(=O)Nc2nccs2)cc1
inactive: [16]

O=C(CC(=O)C(F)(F)C(F)(F)F)C(F)(F)F
not listed: [1] | [14] | [17] | [18] | [19]
inactive: all other assays above

CCCCCCC(C)OC(=O)CCCCC(=O)OC(C)CCCCCC (stereo unspecified)
active: [16] 16.3 µM
not listed: [1] | [3] | [13] | [14]
inactive: all other assays above

CCCCC(CC)COP(=O)(O)OCC(CC)CCCC (stereo unspecified)
inactive: [18] | [4] | [5] | [6] | [7] | [8] | [15] | [9] | [10] | [11] | [12] | [14]
active: [9] 27.7 µM
